Data taken from PubChem BioAssay (NCATS).
Inconclusive results are not listed. A call without a number means that no potency is given here. Calls of active or inactive are those of the source. The call rests on the fitted dose curve; in most records, active means well fitted cell-killing curve with a large enough effect; inconclusive means small, poorly fitted or top-dose-only effect, or effect the other way; inactive means flat fitted curve, though single readings scatter.

tested on: CAOV3; test: Primary qHTS to identify gynecologic anti-cancer compounds using libraries of approved drugs and bioactive compounds (AID 1345084); conditions: Gynecologic cancer cell panel viability, ATPlite luminescence, 48 h; series mostly up to 57.5 µM; further: nearly all actives have a fitted effect of over 55% in size
Source text: National Center for Advancing Translational Sciences [NCATS] Assay Overview: Chemotherapeutic drug responses vary from cancer to cancer and from patient to patient. These variations could be caused by a number of factors including patient genomic background, tumor mutations, tumor heterogeneity, and aspects of drug treatment. Chemotherapeutic drug resistance is also a common issue and can lead to ineffective treatment and patient death. Here we have profiled the cell killing effects of thousands of compounds to characterize the responses in three gynecological cancers, identify cancer-selective compounds, and understand the diversity of responses to these compounds from pan-cancer suppressors to single cell line selective compounds. In this assay, we screened a 7,914 compound drug library that included approved drug and bioactive compounds in six ovarian, three cervical, and […] placental cancer cell lines using the ATPlite assay for cell viability. […] The cervical cancer cell lines included HeLa, Ca Ski, and C-33 A. The placental cancer cell lines included JEG-3. HEK 293T cells were used as the control cell line to determine the selectivity index. ATPlite is a luminescence based assay reliant on the conversion of a luciferase substrate to light in the presence of ATP. As a cytotoxic compound will suppress growth and decrease the number of cells, the concentration of ATP will decrease, and less light signal will be detected in the well.
Assay Protocol Summary: 1,000 cells in 4 uL of media were dispensed into white, solid bottom 1536-well plates using a Multidrop Combi (Thermo Scientific). The Assay plates were incubated for 16 hours at 37 C with 5% CO2 in assay plates, followed by the addition of 23 nL of DMSO or drug dissolved in DMSO. Each compound was assayed in five concentrations (0.092, 0.46, 2.3, 11.5, and 57.5 uM), using the automated Wako 1536 Pin Tool workstation and incubated at 37 C with 5% CO2 48 hours. 4 uL of ATPlite, the ATP monitoring reagent, was then added to the each well of the assay plates using the Multidrop Combi reagent dispenser followed by incubation for 15 minutes at room temperature. The resulting luminescence was measured using the ViewLux plate reader.
Potency means the concentration at half of the fitted maximal effect.

| SMILES | Potency |
| --- | --- |
| CC1CCC(C(=O)N(c2cc(C#CC(C)(C)C)sc2C(=O)O)C2CCC(O)CC2)CC1 (stereo not given) | inactive |
| CNC(=O)c1ccc2cc(C3(O)CCn4cncc43)ccc2c1 (stereo not given) | inactive |
| CC(C)NCC(O)COc1cccc2[nH]ccc12 (stereo not given) | inactive |
| CCn1c(C(=O)N(C2CC2)C2CC2)cc2c3c(ncn3C)c(Nc3cc(C)n(C)n3)nc21 | inactive |
| Cc1ccccc1C(C(=O)NC1CCCCC1)N(C(=O)Cn1ccnc1C)c1cccc(F)c1 (stereo not given) | inactive |
| COc1ccc2cc(-c3nc(-c4ccc(S(C)=O)cc4)[nH]c3-c3ccncc3)ccc2c1 (stereo not given) | inactive |
| CC(=O)N[C@@H](CS)C(=O)O | inactive |
| CC(=O)Oc1cc2c(s1)CCN(C(C(=O)C1CC1)c1ccccc1F)C2 (stereo not given) | inactive |
| NCCS | inactive |
| CCN(CC)CCNC(=O)c1ccc(N)cc1 | inactive |
| Cc1c(NC(=O)c2ccc(C(C)(C)C)cc2)cccc1-c1cn(C)c(=O)c(Nc2ccc(C(=O)N3CCOCC3)cc2)n1 | inactive |
| O=C(Nc1cccc(Br)c1)c1cccc(S(=O)(=O)N2CCCCCC2)c1 | inactive |
| OC[C@@H](O)[C@H](O)[C@H](O)[C@@H](O)CO | inactive |
| CCOC(=O)C1=C(N)Oc2ccc(Br)cc2C1C(C#N)C(=O)OCC (stereo not given) | inactive |
| COc1ccc(C2CC(c3ccccc3)=NN2c2ccc(S(N)(=O)=O)cc2)cc1 (stereo not given) | inactive |
| CCN(CC)CCOC(=O)c1ccc(N)cc1 | inactive |
| CN1C[C@H]2c3ccccc3Oc3ccc(Cl)cc3[C@@H]2C1 | inactive |
| CCS(=O)(=O)N1CC(CC#N)(n2cc(-c3ncnc4[nH]ccc34)cn2)C1 | inactive |
| CN(C)CCC(c1ccccc1)c1ccccn1 (stereo not given) | inactive |
| Cc1cccc(Nc2nc(-c3ccncc3)cs2)c1 | inactive |

| SMILES | Potency |
| --- | --- |
| CCN1CCC[C@H]1CNC(=O)c1cc(S(N)(=O)=O)ccc1OC | inactive |
| CC(C)(C)c1cc(C(=O)O)c(NC(=O)Nc2ccc3[nH]ncc3c2)s1 | inactive |
| CC(=O)c1ccc(S(=O)(=O)NC(=O)NC2CCCCC2)cc1 | inactive |
| COc1ccc2c(Oc3ccc(NC(=O)c4c(C)n(CC(C)(C)O)n(-c5ccccc5)c4=O)nc3)ccnc2c1 | inactive |
| O=C1NC(=O)C(c2ccccc2)(c2ccccc2)N1 | inactive |
| COCCOC(=O)C1=C(C)NC2=C(C(=O)CC(c3ccccc3OC)C2)C1c1cccc(O)c1 (stereo not given) | inactive |
| COc1ccc2cccc(CCNC(C)=O)c2c1 | inactive |
| CCCNC(=O)NS(=O)(=O)c1ccc(Cl)cc1 | inactive |
| CC[C@]1(O)C[C@@H]2CN(CCc3c([nH]c4ccccc34)[C@@](C(=O)OC)(c3cc4c(cc3OC)N(C)[C@H]3[C@@](O)(C(=O)OC)[C@H](OC(C)=O)[C@]5(CC)C=CCN6CC[C@]43[C@@H]65)C2)C1 | inactive |
| C[N+](C)(C)CC(=O)O | inactive |
| CS(=O)(=O)N(Cc1ccco1)CC(O)Cn1c2ccccc2c2ccccc21 (stereo not given) | inactive |
| O=C(NC1CCOCC1)c1ccc(-c2cc(-c3cn[nH]c3-c3ccccn3)ccn2)cc1 | inactive |
| COC[C@@H](c1ccc(C(F)(F)F)cc1)N1CCN(C2(C)CCN(C(=O)c3c(C)ncnc3C)CC2)C[C@H]1C | inactive |
| C[C@@H](O)[C@H]1C(=O)N2C(C(=O)O)=C(S[C@@H]3CN[C@H](C(=O)N(C)C)C3)[C@H](C)[C@H]12 | inactive |
| CO[C@H]1C=CO[C@@]2(C)Oc3c(C)c(O)c4c(O)c(c5c(c4c3C2=O)NC2(CCN(CC(C)C)CC2)N=5)=NC(=O)C(C)=CC=C[C@H](C)[C@H](O)[C@@H](C)[C@@H](O)[C@@H](C)[C@H](OC(C)=O)[C@H]1C | inactive |
| NC(=O)c1cccc(-c2cc(Nc3ccc(OC(F)(F)F)cc3)ncn2)c1 | inactive |
| COc1ccc2c(Oc3ccc(NC(=O)c4c(C)n(CC(C)(C)O)n(-c5ccccc5)c4=O)cc3F)ccnc2c1 | inactive |
| COc1ccccc1N1CCN(CCCNc2cc(=O)n(C)c(=O)n2C)CC1 | inactive |
| CC(C)C(=O)Nc1ncc(-c2cc(C(F)F)nn2-c2c(Cl)cccc2Cl)s1 | inactive |
| COCCOc1nc(-c2ccc(Cl)c(Cl)c2)n(-c2ccc(NC(=O)CCl)cc2)n1 | 28.2 µM (active) |
